{"source": "PubChem BioAssay (NCATS)", "key": {"[1]": {"molecular_target": "Cytochrome P450 1A2 (Homo sapiens) (UniProt P05177)", "sequence (P05177 whole entry, looked up)": "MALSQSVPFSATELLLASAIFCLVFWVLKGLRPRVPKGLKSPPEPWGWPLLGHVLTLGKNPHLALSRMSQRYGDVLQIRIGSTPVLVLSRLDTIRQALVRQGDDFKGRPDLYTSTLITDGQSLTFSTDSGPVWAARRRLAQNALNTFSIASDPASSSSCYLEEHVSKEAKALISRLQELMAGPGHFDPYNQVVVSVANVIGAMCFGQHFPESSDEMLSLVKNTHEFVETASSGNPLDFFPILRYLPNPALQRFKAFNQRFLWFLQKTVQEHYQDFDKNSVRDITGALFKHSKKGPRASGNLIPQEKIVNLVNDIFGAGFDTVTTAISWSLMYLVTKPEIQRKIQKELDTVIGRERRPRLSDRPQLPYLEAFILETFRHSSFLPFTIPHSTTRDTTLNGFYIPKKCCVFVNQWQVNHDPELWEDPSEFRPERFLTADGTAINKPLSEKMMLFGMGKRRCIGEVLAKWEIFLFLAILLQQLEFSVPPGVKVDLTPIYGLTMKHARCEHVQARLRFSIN", "test": "p450-cyp1a2 (AID 410; calls by dose curve; also: potency is read from the fitted curve at half-maximal effect)", "procedure,_shortened": "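Luminescent readout of luciferin formed from Luciferin-ME by human CYP1A2; data normalized against complete inhibition by 57 uM furafylline. Enzyme 20nM, substrate 100uM at Km, 100mM KPO4 buffer, 60 min reaction at room temperature.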"}, "[2]": {"molecular_target": "Glucocorticoid receptor (Homo sapiens) (UniProt P04150)", "sequence (P04150 whole entry, looked up, the tested form may be a part)": "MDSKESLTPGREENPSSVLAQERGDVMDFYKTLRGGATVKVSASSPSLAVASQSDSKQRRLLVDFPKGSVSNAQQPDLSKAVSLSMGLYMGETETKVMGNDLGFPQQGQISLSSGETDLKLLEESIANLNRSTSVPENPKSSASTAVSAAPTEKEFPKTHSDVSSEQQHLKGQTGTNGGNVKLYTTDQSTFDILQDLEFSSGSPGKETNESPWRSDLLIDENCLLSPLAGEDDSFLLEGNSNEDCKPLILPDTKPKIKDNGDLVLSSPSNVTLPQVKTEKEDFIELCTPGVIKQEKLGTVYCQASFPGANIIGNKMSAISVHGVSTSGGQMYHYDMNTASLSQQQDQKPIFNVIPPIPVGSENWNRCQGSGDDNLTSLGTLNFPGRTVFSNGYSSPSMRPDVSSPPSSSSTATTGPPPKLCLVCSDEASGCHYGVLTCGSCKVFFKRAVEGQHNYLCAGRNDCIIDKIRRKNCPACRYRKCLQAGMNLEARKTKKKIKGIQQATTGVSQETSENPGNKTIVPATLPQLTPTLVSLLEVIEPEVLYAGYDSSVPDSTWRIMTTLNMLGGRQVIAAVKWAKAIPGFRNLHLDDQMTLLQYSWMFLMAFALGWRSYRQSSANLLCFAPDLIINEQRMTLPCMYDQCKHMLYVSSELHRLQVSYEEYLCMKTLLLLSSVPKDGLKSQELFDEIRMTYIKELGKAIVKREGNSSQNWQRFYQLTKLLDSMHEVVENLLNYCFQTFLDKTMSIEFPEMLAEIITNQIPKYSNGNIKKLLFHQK", "test": "GR-GFP Redistribution (AID 450;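 active = compounds whose dose series gives a full or clear partial fitted curve of increased nuclear translocation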; also: potency is read from the fitted curve at half-maximal effect)", "conditions": "U2OS GR-GFP nuclear translocation, laser cytometry, 2 h"}, "[3]": {"molecular_target": "Glucocorticoid receptor (Homo sapiens) (UniProt P04150)", "test": "GR-EFC Redistribution (AID 451; calls by dose curve; also: potency is read from the fitted curve at half-maximal effect)", "conditions": "CHO-K1 GR-EFC translocation, beta-gal luminescence, 2 h", "procedure,_shortened": "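CHO-K1 cells expressing nuclear EA and GR-ED fragments of b-gal; compounds titrated up to 46 uM final, 2 h at 37 C. GR nuclear translocation read as complemented b-gal luminescence after 1 h RT detection.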"}, "[4]": {"molecular_target": "3',5'-cyclic-AMP phosphodiesterase 4B (Homo sapiens) (UniProt Q07343)", "sequence (Q07343 whole entry, looked up)": "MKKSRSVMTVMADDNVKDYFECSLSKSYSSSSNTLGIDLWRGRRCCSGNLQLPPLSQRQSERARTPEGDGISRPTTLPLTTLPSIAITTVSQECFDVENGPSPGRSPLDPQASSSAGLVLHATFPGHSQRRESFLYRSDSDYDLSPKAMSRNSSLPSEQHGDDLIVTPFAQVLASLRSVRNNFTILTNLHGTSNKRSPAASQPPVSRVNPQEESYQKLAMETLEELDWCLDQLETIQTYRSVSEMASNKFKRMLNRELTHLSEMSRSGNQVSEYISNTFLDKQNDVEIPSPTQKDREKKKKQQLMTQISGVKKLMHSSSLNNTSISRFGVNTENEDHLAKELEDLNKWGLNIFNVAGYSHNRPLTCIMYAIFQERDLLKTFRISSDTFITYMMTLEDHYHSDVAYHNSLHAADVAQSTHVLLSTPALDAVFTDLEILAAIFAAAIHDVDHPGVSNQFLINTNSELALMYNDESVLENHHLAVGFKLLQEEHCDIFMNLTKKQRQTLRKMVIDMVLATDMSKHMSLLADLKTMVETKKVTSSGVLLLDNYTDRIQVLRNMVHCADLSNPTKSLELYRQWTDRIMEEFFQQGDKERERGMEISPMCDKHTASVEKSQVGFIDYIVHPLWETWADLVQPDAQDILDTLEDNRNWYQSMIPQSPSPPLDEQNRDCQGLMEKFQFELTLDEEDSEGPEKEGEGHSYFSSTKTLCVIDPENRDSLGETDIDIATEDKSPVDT", "test": "qHTS Assay for Inhibitors of PDE-IV (AID 607; active = well fitted activation curve with a large enough effect in the main read-out, with a control signal flat, not every such curve was filed as active)", "procedure,_shortened": "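HEK293 ACTOne cells with CNG channel (1000/well), endogenous PDE4; membrane potential dye, compounds up to 22.9 uM final. Fluorescence Ex 535/Em 590; RO 20-1724 (100 uM final) as reference.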"}, "[5]": {"molecular_target": "Cytochrome P450 3A4 (Homo sapiens) (UniProt P08684)", "sequence (P08684 whole entry, looked up)": "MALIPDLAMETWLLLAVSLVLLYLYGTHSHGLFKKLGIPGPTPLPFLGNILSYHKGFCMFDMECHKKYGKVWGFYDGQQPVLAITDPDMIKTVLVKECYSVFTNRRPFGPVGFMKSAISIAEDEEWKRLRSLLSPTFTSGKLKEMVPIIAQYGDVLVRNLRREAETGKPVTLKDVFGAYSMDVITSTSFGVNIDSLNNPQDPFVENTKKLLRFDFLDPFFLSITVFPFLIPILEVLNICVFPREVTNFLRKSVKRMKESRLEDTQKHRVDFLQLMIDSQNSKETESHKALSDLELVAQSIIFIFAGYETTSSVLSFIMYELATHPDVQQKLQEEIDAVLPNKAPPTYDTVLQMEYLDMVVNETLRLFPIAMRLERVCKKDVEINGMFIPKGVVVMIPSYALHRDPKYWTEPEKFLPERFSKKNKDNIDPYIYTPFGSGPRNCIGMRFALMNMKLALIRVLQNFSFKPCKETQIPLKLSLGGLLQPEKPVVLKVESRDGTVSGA", "test": "qHTS Assay for Activators of Cytochrome P450 3A4 (AID 885); also: nearly all actives have a fitted effect of over 65% in size", "procedure,_shortened": "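Human CYP3A4 (20 nM) with Luciferin-PPXE at 25 uM (its KM) in 200 mM KPO4; 10 min compound preincubation, then NADPH regeneration and 60 min reaction at RT. Luciferin read by luminescence; normalized to 57 uM ketoconazole full inhibition.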"}, "[6]": {"molecular_target": "DNA dC->dU-editing enzyme APOBEC-3G (Homo sapiens) (UniProt Q9HC16)", "sequence (Q9HC16 whole entry, looked up)": "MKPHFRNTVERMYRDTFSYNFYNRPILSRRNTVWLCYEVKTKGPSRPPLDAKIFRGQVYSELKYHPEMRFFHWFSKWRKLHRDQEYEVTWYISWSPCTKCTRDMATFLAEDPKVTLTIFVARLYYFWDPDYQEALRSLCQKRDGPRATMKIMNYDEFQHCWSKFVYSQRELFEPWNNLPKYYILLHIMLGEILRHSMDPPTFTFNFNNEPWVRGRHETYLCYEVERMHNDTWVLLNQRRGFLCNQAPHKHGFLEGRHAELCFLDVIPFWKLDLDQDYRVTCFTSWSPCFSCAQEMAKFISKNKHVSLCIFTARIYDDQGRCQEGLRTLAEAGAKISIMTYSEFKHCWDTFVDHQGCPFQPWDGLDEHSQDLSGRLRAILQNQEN", "test": "qHTS for inhibitors of Vif-A3G interactions: Validation (AID 588379)", "procedure,_shortened": "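HeLa cells stably expressing Vif and A3G-eYFP, 700 cells/well, incubated overnight at 37 deg C, then exposed to compound overnight at 37 deg C. Inhibition of Vif-mediated degradation read as increased yellow fluorescence (Ex 488/Em 500-530) by laser-scanning cytometry.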"}, "[7]": {"system": "Zika virus NS2B-NS3 protease", "test": "Primary screen GU AMC qHTS for Zika virus inhibitors (AID 1347154); also: nearly all actives have a fitted effect of over 70% in size", "procedure,_shortened": "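Unlinked Zika NS2B hydrophilic domain–NS3 protease complex at 25 nM in 10 mM Tris-HCl pH 8.0, 0.01% Tween 20, with an AMC peptide substrate. Fluorescence change (340/450 nm) over 15 min at room temperature, normalized to controls, fitted to 4-parameter Hill.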"}, "[8]": {"system": "Zika virus NS2B-NS3 protease (linked construct)", "test": "Primary screen NINDS Rhodamine qHTS for Zika virus inhibitors (AID 1347160); also: nearly all actives have a fitted effect of over 55% in size; also: potency is read from the fitted curve at half-maximal effect", "procedure,_shortened": "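Purified NS2B-NS3 protease with the NS2B hydrophilic domain joined by a flexible linker (25 nM) in 10 mM Tris-HCl pH 8.0, 0.01% Tween 20, preincubated 15 min at RT with compound; Rhodamine110 peptide substrate 1.5 µM; fluorescence change over 15 min; 4-parameter Hill fit.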"}, "[9]": {"test": "OV-KATE Cancer Cell Toxicity qHTS against the NCATS CANVASS Library (AID 1347345)", "procedure,_shortened": "(§1)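 ATP content after 72 h treatment, detected by CellTiter-Glo luminescence (15min room-temperature development), reflects cell viability. Wells contained 1000 cells and received compounds at 11 concentrations.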"}, "[10]": {"test": "HPAF-II Cancer Cell Toxicity qHTS against the NCATS CANVASS Library (AID 1347346)", "procedure,_shortened": "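Luminescence from CellTiter-Glo, added after 72 h compound exposure and a 15 min room-temperature incubation, served as the viability readout. HPAF-II cells (1000/well) received an 11-point concentration series.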"}, "[11]": {"test": "OV-SAHO Cancer Cell Toxicity qHTS against the NCATS CANVASS Library (AID 1347348)", "procedure,_shortened": "as §1"}, "[12]": {"test": "Panc-1005 Cancer Cell Toxicity qHTS against the NCATS CANVASS Library (AID 1347349)", "procedure,_shortened": "as §1"}, "[13]": {"test": "U-118MG Cancer Cell Toxicity qHTS against the NCATS CANVASS Library (AID 1347351)", "procedure,_shortened": "as §1"}, "[14]": {"test": "COV-362 Cancer Cell Toxicity qHTS against the NCATS CANVASS Library (AID 1347352)", "procedure,_shortened": "(§2)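 Luminescent ATP read-out (CellTiter-Glo, 15min at room temperature) measures survival after cells face an 11-point compound series for 72 hours at 37 degrees C/5% CO2.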"}, "[15]": {"test": "UWB1.289-WTBRCA1 Cancer Cell Toxicity qHTS against the NCATS CANVASS Library (AID 1347354)", "procedure,_shortened": "as §2"}, "[16]": {"test": "HEK293 24hr Apoptosis Induction qHTS against the NCATS CANVASS Library (AID 1347359)", "procedure,_shortened": "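HEK293 cells, 500 per well, exposed to an 11-point compound series for 24 hours at 37 degrees C. Caspase 3/7 activity read by Caspase-Glo luminescence (DEVD substrate) after 15 min at room temperature.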"}, "[17]": {"molecular_target": "Mitogen-activated protein kinase 10 (Mus musculus) (UniProt Q61831)", "test": "JNK3 AlphaScreen Assay (AID 530; active = well fitted curve in either direction with a large enough effect, not every such curve was filed as active)", "procedure,_shortened": "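Pre-activated (IL-1β/TNFα) JNK3 in HepG2 lysates phosphorylates biotin-GST-cJun(1-79), 10 uM ATP; anti-phospho-cJun(Ser73) AlphaScreen read at room temperature, pH 7.6 Tris buffer. Compounds pre-incubated 15 min as titrations.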"}, "[18]": {"molecular_target": "Ubiquitin carboxyl-terminal hydrolase 1 (Homo sapiens) (UniProt O94782)", "sequence (O94782 whole entry, looked up)": "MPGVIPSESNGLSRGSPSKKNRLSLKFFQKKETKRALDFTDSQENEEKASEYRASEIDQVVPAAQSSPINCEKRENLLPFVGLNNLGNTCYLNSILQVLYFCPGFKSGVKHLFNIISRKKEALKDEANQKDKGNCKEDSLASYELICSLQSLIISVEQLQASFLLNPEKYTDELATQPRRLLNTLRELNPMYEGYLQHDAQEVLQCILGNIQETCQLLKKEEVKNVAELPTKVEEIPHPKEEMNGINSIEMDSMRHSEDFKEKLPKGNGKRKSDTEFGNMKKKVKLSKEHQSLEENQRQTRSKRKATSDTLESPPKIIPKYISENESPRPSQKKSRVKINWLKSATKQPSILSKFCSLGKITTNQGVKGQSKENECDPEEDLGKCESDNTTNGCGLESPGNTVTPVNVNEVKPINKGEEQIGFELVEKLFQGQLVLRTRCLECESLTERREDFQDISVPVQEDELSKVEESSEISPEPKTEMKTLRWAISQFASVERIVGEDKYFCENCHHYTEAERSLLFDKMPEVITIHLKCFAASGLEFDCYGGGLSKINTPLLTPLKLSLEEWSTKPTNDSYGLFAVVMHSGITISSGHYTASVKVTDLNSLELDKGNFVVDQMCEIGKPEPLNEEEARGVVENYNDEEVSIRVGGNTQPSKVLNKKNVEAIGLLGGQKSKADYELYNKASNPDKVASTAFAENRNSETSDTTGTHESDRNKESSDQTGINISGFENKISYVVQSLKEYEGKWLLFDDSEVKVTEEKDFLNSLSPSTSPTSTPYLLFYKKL", "test": "Inhibitors of USP1/UAF1: Pilot qHTS (AID 504865)", "procedure,_shortened": "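Deubiquitinase activity followed as kinetic rhodamine fluorescence release from 150 nM Ub-Rho. 1 nM USP1/UAF1 with compound, after 15 min room-temperature preincubation, in HEPES pH 7.8 buffer containing TCEP, EDTA, BSA and Tween-20.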"}}, "note": "Unmarked numbers belong to inactive results. Results filed as inconclusive are left out. Where a call stands in place of a potency, no number is given. Active and inactive are the calls of the source. Unless noted, calls follow the shape of the dose curve; as a rule, active = well fitted curve in the direction sought with a large enough effect; inconclusive = small, poorly fitted or top-dose-only effect, or another doubt; inactive = no such curve, though single readings can be large; an effect the other way counts as inactive or inconclusive."}
{"compound": "Cc1c(C(=O)c2ccc3ccccc3c2)c2cccc3c2n1[C@H](CN1CCOCC1)CO3", "values": [{"measurement": "Potency", "setting": "[1]", "result": "inactive"}, {"measurement": "Potency", "setting": "[2]", "result": "> 46", "unit": "µM"}, {"measurement": "Potency", "setting": "[3]", "result": "> 46", "unit": "µM"}, {"measurement": "Potency", "setting": "[4]", "result": "inactive"}, {"measurement": "Potency", "setting": "[5]", "result": "inactive"}, {"measurement": "Potency", "setting": "[6]", "result": "inactive"}, {"measurement": "Potency", "setting": "[7]", "result": "inactive"}]}
{"compound": "CNCCc1c[nH]c2ccccc12", "values": [{"measurement": "Potency", "setting": "[2]", "result": "> 20.6", "unit": "µM"}, {"measurement": "Potency", "setting": "[8]", "result": "inactive"}, {"measurement": "Potency", "setting": "[9]", "result": "inactive"}, {"measurement": "Potency", "setting": "[10]", "result": "inactive"}, {"measurement": "Potency", "setting": "[11]", "result": "inactive"}, {"measurement": "Potency", "setting": "[12]", "result": "inactive"}, {"measurement": "Potency", "setting": "[13]", "result": "inactive"}, {"measurement": "Potency", "setting": "[14]", "result": "inactive"}, {"measurement": "Potency", "setting": "[15]", "result": "inactive"}, {"measurement": "Potency", "setting": "[16]", "result": "inactive"}]}
{"compound": "O=C(O)c1ccccc1-c1c2cc(Br)c(=O)cc-2oc2[c]([Hg])c(O)c(Br)cc12", "values": [{"measurement": "Potency", "setting": "[1]", "result": "15.8 µM (active)"}, {"measurement": "Potency", "setting": "[3]", "result": "> 20.6", "unit": "µM"}, {"measurement": "outcome", "setting": "[17]", "result": "inactive"}, {"measurement": "Potency", "setting": "[4]", "result": "inactive"}, {"measurement": "Potency", "setting": "[5]", "result": "inactive"}, {"measurement": "Potency", "setting": "[18]", "result": "inactive"}]}
{"compound": "C[C@]12CC(O)C3[C@@H](CCC4C[C@@H](O)CC[C@@]43CO)[C@@]1(O)CCC2C1=CC(=O)OC1", "note": "(stereo partly specified)", "values": [{"measurement": "Potency", "setting": "[8]", "result": "62.1 µM (active)"}, {"measurement": "Potency", "setting": "[9]", "result": "inactive"}, {"measurement": "Potency", "setting": "[10]", "result": "inactive"}, {"measurement": "Potency", "setting": "[11]", "result": "inactive"}, {"measurement": "Potency", "setting": "[12]", "result": "inactive"}, {"measurement": "Potency", "setting": "[13]", "result": "inactive"}, {"measurement": "Potency", "setting": "[14]", "result": "inactive"}, {"measurement": "Potency", "setting": "[15]", "result": "inactive"}, {"measurement": "Potency", "setting": "[16]", "result": "inactive"}]}
{"compound": "CC(C)[C@@]1(NC(=O)[C@H]2CC3c4cccc5[nH]cc(c45)C[C@H]3N(C)C2)O[C@@]2(O)C3CCCN3C(=O)[C@@H](Cc3ccccc3)N2C1=O", "note": "(stereo partly specified)", "values": [{"measurement": "Potency", "setting": "[7]", "result": "inactive"}]}
{"compound": "CO[C@@H](/C=C/CC/C=C/C(=O)O)[C@@H](O)[C@H](C)/C=C(\\C)[C@@H](O)[C@H](C)C(=O)CCCC1CC(=O)NC(=O)C1", "values": [{"measurement": "Potency", "setting": "[8]", "result": "inactive"}, {"measurement": "Potency", "setting": "[9]", "result": "inactive"}, {"measurement": "Potency", "setting": "[10]", "result": "inactive"}, {"measurement": "Potency", "setting": "[11]", "result": "inactive"}, {"measurement": "Potency", "setting": "[12]", "result": "inactive"}, {"measurement": "Potency", "setting": "[13]", "result": "inactive"}, {"measurement": "Potency", "setting": "[14]", "result": "inactive"}, {"measurement": "Potency", "setting": "[15]", "result": "inactive"}, {"measurement": "Potency", "setting": "[16]", "result": "inactive"}]}
{"compound": "Cc1ncc(C[n+]2csc(CCO)c2C)c(=O)[nH]1", "values": [{"measurement": "Potency", "setting": "[7]", "result": "inactive"}]}
{"compound": "CCCC[C@@H]1CC[C@H]2CCCC(CCC)N12", "note": "(stereo partly specified)", "values": [{"measurement": "Potency", "setting": "[8]", "result": "49.3 µM (active)"}, {"measurement": "Potency", "setting": "[9]", "result": "inactive"}, {"measurement": "Potency", "setting": "[10]", "result": "inactive"}, {"measurement": "Potency", "setting": "[11]", "result": "inactive"}, {"measurement": "Potency", "setting": "[12]", "result": "inactive"}, {"measurement": "Potency", "setting": "[13]", "result": "inactive"}, {"measurement": "Potency", "setting": "[14]", "result": "inactive"}, {"measurement": "Potency", "setting": "[15]", "result": "inactive"}, {"measurement": "Potency", "setting": "[16]", "result": "inactive"}]}
{"compound": "CCN1C[C@]2(C)CC[C@H](O)[C@]34C1C(C[C@H]23)[C@@]12CC[C@H](CC14)[C@](O)(COC(=O)c1ccc(OC)c(OC)c1)[C@H]2O", "note": "(stereo partly specified)", "values": [{"measurement": "Potency", "setting": "[8]", "result": "inactive"}, {"measurement": "Potency", "setting": "[9]", "result": "inactive"}, {"measurement": "Potency", "setting": "[10]", "result": "inactive"}, {"measurement": "Potency", "setting": "[11]", "result": "inactive"}, {"measurement": "Potency", "setting": "[12]", "result": "inactive"}, {"measurement": "Potency", "setting": "[13]", "result": "inactive"}, {"measurement": "Potency", "setting": "[14]", "result": "inactive"}, {"measurement": "Potency", "setting": "[15]", "result": "inactive"}, {"measurement": "Potency", "setting": "[16]", "result": "inactive"}]}
